According to the supplement of paper PMC6897291:

Tests used:
[1] = test system: U-2932; test: growth inhibition by drug alone (1 - RLU/untreated control) (fraction); higher = stronger inhibition; settings: 177Lu-lilotomab satetraxetan 0 ug/ml
How it was run: (§1)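 Compound doses on the pre-printed Selleck Cambridge Cancer Compound library plates were 10/100 nM for RIVA cells and 10/1,000 nM for U-2932 cells, seeded at 3,000 cells/well. Before seeding, cells were washed after 18 h with or without a radiolabelled anti-CD37 antibody conjugate (~600 MBq/mg; 0.5 µg/ml RIVA, 1 µg/ml U-2932). Growth inhibition was derived from RealTime-Glo luminescence relative to untreated no-drug control wells. Readings were taken daily starting on day 3, each after 1 h at 37°C, and each well's RLU was divided by the mean of 48 such wells per plate and subtracted from 1.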

[2] = test system: RIVA; test: as above; settings: 177Lu-lilotomab satetraxetan 0 ug/ml
How it was run: as §1

[3] = test system: U-2932; test: growth inhibition by drug plus 177Lu-lilotomab satetraxetan (1 - RLU/untreated control) (fraction); higher = stronger inhibition; settings: 177Lu-lilotomab satetraxetan 1 ug/ml
How it was run: as §1

[4] = test system: RIVA; test: as above; settings: 177Lu-lilotomab satetraxetan 0.5 ug/ml
How it was run: as §1

SMILES | growth inhibition by drug alone ([1]; 10 nM, time (day): 3) | growth inhibition by drug alone ([1]; 10 nM, time (day): 4) | growth inhibition by drug alone ([1]; 10 nM, time (day): 5) | growth inhibition by drug alone ([1]; 10 nM, time (day): 6) | growth inhibition by drug alone ([1]; 1000 nM, time (day): 3) | growth inhibition by drug alone ([1]; 1000 nM, time (day): 4) | growth inhibition by drug alone ([1]; 1000 nM, time (day): 5) | growth inhibition by drug alone ([1]; 1000 nM, time (day): 6) | growth inhibition by drug alone ([2]; 10 nM, time (day): 3) | growth inhibition by drug alone ([2]; 10 nM, time (day): 4) | growth inhibition by drug alone ([2]; 10 nM, time (day): 5) | growth inhibition by drug alone ([2]; 10 nM, time (day): 6) | growth inhibition by drug alone ([2]; 100 nM, time (day): 3) | growth inhibition by drug alone ([2]; 100 nM, time (day): 4) | growth inhibition by drug alone ([2]; 100 nM, time (day): 5) | growth inhibition by drug alone ([2]; 100 nM, time (day): 6) | growth inhibition by drug plus 177Lu-lilotomab satetraxetan ([3]; 10 nM, time (day): 3) | growth inhibition by drug plus 177Lu-lilotomab satetraxetan ([3]; 10 nM, time (day): 4) | growth inhibition by drug plus 177Lu-lilotomab satetraxetan ([3]; 10 nM, time (day): 5) | growth inhibition by drug plus 177Lu-lilotomab satetraxetan ([3]; 10 nM, time (day): 6) | growth inhibition by drug plus 177Lu-lilotomab satetraxetan ([3]; 1000 nM, time (day): 3) | growth inhibition by drug plus 177Lu-lilotomab satetraxetan ([3]; 1000 nM, time (day): 4) | growth inhibition by drug plus 177Lu-lilotomab satetraxetan ([3]; 1000 nM, time (day): 5) | growth inhibition by drug plus 177Lu-lilotomab satetraxetan ([3]; 1000 nM, time (day): 6) | growth inhibition by drug plus 177Lu-lilotomab satetraxetan ([4]; 10 nM, time (day): 3) | growth inhibition by drug plus 177Lu-lilotomab satetraxetan ([4]; 10 nM, time (day): 4) | growth inhibition by drug plus 177Lu-lilotomab satetraxetan ([4]; 10 nM, time (day): 5) | growth inhibition by drug plus 177Lu-lilotomab satetraxetan ([4]; 10 nM, time (day): 6) | growth inhibition by drug plus 177Lu-lilotomab satetraxetan ([4]; 100 nM, time (day): 3) | growth inhibition by drug plus 177Lu-lilotomab satetraxetan ([4]; 100 nM, time (day): 4) | growth inhibition by drug plus 177Lu-lilotomab satetraxetan ([4]; 100 nM, time (day): 5) | growth inhibition by drug plus 177Lu-lilotomab satetraxetan ([4]; 100 nM, time (day): 6)
CC(=O)O[C@H]1C(=O)[C@@]2(C)[C@H]([C@H](OC(=O)c3ccccc3)[C@]3(O)C[C@H](OC(=O)[C@H](O)[C@@H](NC(=O)c4ccccc4)c4ccccc4)C(C)=C1C3(C)C)[C@]1(OC(C)=O)CO[C@@H]1C[C@@H]2O [Paclitaxel (Taxol)] | 0.806 | 0.808 | 0.794 | 0.778 | 0.955 | 0.969 | 0.977 | 0.983 | 0.943 | 0.957 | 0.965 | 0.967 | 0.949 | 0.962 | 0.969 | 0.972 | 0.818 | 0.846 | 0.866 | 0.883 | 0.955 | 0.97 | 0.979 | 0.986 | – | – | – | – | – | – | – | –
COc1ncc(-c2ccc3nccc(-c4ccnnc4)c3c2)cc1NS(=O)(=O)c1ccc(F)cc1F | 0.726 | 0.786 | 0.81 | 0.821 | 0.87 | 0.935 | 0.961 | 0.972 | 0.856 | 0.892 | 0.918 | 0.933 | 0.898 | 0.925 | 0.943 | 0.953 | 0.744 | 0.769 | 0.769 | 0.768 | 0.908 | 0.958 | 0.976 | 0.982 | 0.897 | 0.937 | 0.952 | 0.961 | 0.937 | 0.963 | 0.97 | 0.975
